Among the data in PubChem BioAssay AID371 (SRMLSC, 2006) are growth inhibition values, retold here.

Out of some 3,300 compounds screened, about 280 (8.5%) were called active. The sample holds actives, similar compounds and a random draw of the others, so the mix is not that of the screen. A number with no mark means an inactive call.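 How the source made its calls: active means mean growth inhibition over the two runs of 50% or more; inactive means mean growth inhibition under 50%.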

This test is described as follows: A549 NSCLC cell proliferation inhibitors – ATP luminescence, human non-small cell lung line, primary screen (AID 371).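 Further: compound exposure lasted 72 h before the ATP read; 0% = untreated cell signal and 100% = no luminescence left.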 As to conditions: at 10 µM, hits give high values.
In the case of `COc1ccc(/C(O)=C2/C(=O)C(=O)N(CCN3CCOCC3)C2c2ccccn2)cc1` (centres undefined), the growth inhibition is 7.6%.
As for `CCCCOC(=O)CSC1=C(C#N)C(c2ccc3c(c2)OCO3)CC(=O)N1` (centres undefined), the growth inhibition was 40.3%.
The value for `CCN1CCc2c(C#N)c(N3CCCCC3)nc(N3CCOCC3)c2C1` was 4.36%.
For `CCOC(=O)c1ccc(N2CC(O)=C(c3nc4ccccc4c(=O)[nH]3)C2=N)cc1`, the growth inhibition is 2.08%.
As for `C=CCn1c(=O)c(C(=O)NCCN(CC)CC)c(O)c2ccccc21`, the growth inhibition was 13.9%.
Next, `C[C@]12CC[C@@H]3c4ccc(OS(=O)(=O)O)cc4CC[C@H]3[C@@H]1CCC2=O`: -4%; `CC1(C)Cc2c(C#N)c(N3CCN(C(=O)c4ccco4)CC3)nc(-c3ccco3)c2CS1`: 50.1% (active).
With `CSC1=C(C#N)C(C)CC(=O)N1` (centres undefined), the growth inhibition was -1.22%.
Next, `O=C(Nc1ccc2c(c1)OCCO2)c1ccc(Br)o1`: 19.2%; `Cn1c(=O)n(Cc2ccccc2)c(=O)c2c1nc(NCC1CCCO1)n2Cc1ccccc1` (centres undefined): 45.3%; `CCSc1nc(N)c(C#N)c(-c2ccccc2Cl)c1C#N`: 3.11%.
Turning to `COc1ccc(N2CC(=O)N(c3ccc(OC)c(OC)c3)CC2=O)cc1OC`, the growth inhibition is -2.72%.
With `C#CCSC1=C(C#N)C(c2cccs2)C(C(=O)OCC)=C(C)N1` (centres undefined), the growth inhibition is 47.5%.
Regarding `Cc1ccc(C(=O)NCC(C)(C)O)cc1`, the growth inhibition was 4.92%.
The value for `CCSc1nnc(NC(NC(=O)c2ccco2)(C(F)(F)F)C(F)(F)F)s1` was -2.3%; that for `COc1cc2nc(N3CCN(C(=O)c4ccco4)CC3)nc(N)c2cc1OC` was 82.5% (active).
Next, `CC1N(O)C(c2ccc(Cl)cc2Cl)N(O)C1(C)C` (centres undefined): -11.8%.
Next, `O=C1NC(=O)C(c2cn(-c3ccccc3)nc2-c2ccc(F)cc2)N1` (centres undefined): 10.6%; `Cc1ccc2nc(C(F)(F)F)c(C#N)c(N)c2c1`: 63.8% (active).
For the compound `COc1cccc(N2CCN(C3CC(=O)N(c4cccc(Cl)c4)C3=O)CC2)c1` (centres undefined), the growth inhibition is 4.23%.
Next, `CCc1[nH]c(=O)c(C#N)c2c1CCCC2`: 2.12%; `CCOC(=O)c1[nH]c2ccccc2c1NC(=O)CCN1CCN(C(=O)OCC)CC1`: 1.45%; `CCCc1cc(-c2nc(N)ncc2-c2ccc3c(c2)OCCCO3)c(O)cc1OC`: 78.2% (active).
Next, `CN(C)CCCN1c2ccccc2CCc2ccc(Cl)cc21`: 85.6% (active); `CC1(C)Cc2c(C#N)c(NCC3CCCO3)nc(-c3ccco3)c2CO1` (centres undefined): 11%.
The value for `Nc1c(C(=O)NCC2CCCO2)c2nc3ccccc3nc2n1/N=C/c1ccncc1` (centres undefined) was 2.51%; that for `CC(Sc1ccc2ccccc2n1)C(=O)O` (centres undefined) was -2.6%.
Turning to `CCCc1cc(C(=O)Cc2ccc(F)cc2)c(O)cc1O`, the growth inhibition is 89.5% (active).
Consider `CCC(=O)Oc1ccc(C(CC)C(CC)c2ccc(OC(=O)CC)cc2)cc1` (centres undefined), for which the growth inhibition was 62.3% (active).
The value for `Cn1c(=O)c2c(nc(NCCCO)n2Cc2cccc(C(F)(F)F)c2)n(C)c1=O` was 29.2%; that for `Cc1nn(CC(N)=O)c(=O)c2ccccc12` was 25.7%; that for `CC(C)(C)NCC(=O)c1c[nH]c2ccccc12` was -2.93%.
The value for `O=c1[nH]c(CN2CCCCC2)nc2c1C1(CCCC1)Cc1ccccc1-2` was 2.71%; that for `CC(C)NCC(O)COc1ccc(CCOCC2CC2)cc1` (centres undefined) was -0.79%; that for `CCN(CC)c1ccc(C2Nc3cccc4cccc(c34)N2)c(O)c1` was 77.5% (active).
The value for `CC(=O)Oc1oc(-c2ccccc2)nc1/C=N/c1ccccn1` was 17.6%; that for `Nc1nnc(-c2cccc(Cl)c2Cl)c(N)n1` was 14.4%.
As to `N#Cc1nc(COc2ccccc2F)oc1NCCCn1ccnc1`, the growth inhibition is 5.01%.
The value for `Cc1ccc(-n2c(N)c(C(N)=O)sc2=S)cc1` was 6.9%; that for `COC(=O)C(NC(=O)c1ccccc1)(Nc1nc(C)cs1)C(F)(F)F` (centres undefined) was 4.51%.
Next, `CCCCOc1ccc(C(=O)OC2CC(C)N(C)CC2C)cc1` (centres undefined): 90% (active); `CC1(C)Cc2c(C#N)c(NCCN3CCOCC3)nc(-c3ccco3)c2CO1`: 3.05%; `CCC1=Nc2ccccc2NC2=C1C(=O)CCC2`: 1%.
For the compound `O=C(N(c1ccccc1)c1ccccc1)n1ccnc1`, the growth inhibition was 7.93%.
As for `CC(C(=O)N(C)C)N(C#N)c1nc(N(C)C)nc(N(C)C)n1` (centres undefined), the growth inhibition is 3.51%.
Next, `O=C(NCCCNCc1ccccc1)/C(=N\O)c1ccccc1`: 1.98%; `CN1CCN(Cc2c(O)ccc3c(-c4ccccc4)cc(=O)oc23)CC1`: 8.11%; `Cc1nc(SCC(=O)Nc2ccc3c(c2)OCO3)c(C#N)c2c1CCCC2`: 18.5%.
As for `Clc1ccc2c(c1)C(N1CCNCC1)=Nc1ccccc1O2`, the growth inhibition is 31.9%.
Next, `CCOC(=O)N1CCN(c2ncnc3c2[nH]c2ccc(OC)cc23)CC1`: 28.5%; `CCc1cn([C@H]2C[C@H](O)[C@@H](CO)O2)c(=O)[nH]c1=O`: 29.9%.
Next, `Cc1nnc2n(-c3ccccc3)c(=O)c3c4c(sc3n12)CC(C)CC4` (centres undefined): 12.7%; `Cc1ccc(N(CC(=O)O)C2SC(=O)NC2=O)cc1` (centres undefined): -7.76%.
Next, `CCCOc1ccccc1C(=O)NCCCC(=O)O`: -12.4%; `CC1(C)C2CCC1(C)C(NC(=O)CCN1CCCCC1)C2` (centres undefined): 7.81%; `CCCNCC(O)COc1ccccc1C(=O)CCc1ccccc1` (centres undefined): 54.2% (active).
As to `COCCOC(=O)C1=C(C)NC(SCC(=O)NC(C)(C)C)=C(C#N)C1c1ccco1` (centres undefined), the growth inhibition is 32.6%.
Next, `CCOC(=O)C1=C(C)NC(C)=C(C(=O)OC)C1c1cccc([N+](=O)[O-])c1` (centres undefined): 52.7% (active).
In the case of `COc1ccc(C(=O)N/C(N)=N/c2nc3ccccc3o2)cc1`, the growth inhibition is 28.8%.
The value for `Clc1ccc(-c2nnc3sc(Cc4cccs4)nn23)cc1` was 15%.
Next, `NC(=O)/C(=N\O)c1ccccc1`: 2.31%; `COc1cccc(N2CCN(c3ncnc4c3[nH]c3ccccc34)CC2C)c1` (centres undefined): 91.9% (active); `CC1(C)Cc2ccccc2-c2c1c(=O)n(-c1ccccc1)c1nnnn21`: 3.31%.
Next, `COc1cccc(-c2nnc3sc(C4CCCCC4)nn23)c1`: 73.3% (active); `CCC1SC(N)=NC1=O` (centres undefined): 2.26%.
In the case of `CCSC(SCC)[C@H](O)[C@@H](O)[C@H](O)[C@H](O)CO`, the growth inhibition was -2.15%.
For `CCN(CC)CCN1C(=O)C(O)=C(C(=O)c2cc3ccccc3o2)C1c1cccnc1` (centres undefined), the growth inhibition was -1.01%.
The value for `CNCCC(Oc1ccc(C(F)(F)F)cc1)c1ccccc1` (centres undefined) was 91.3% (active).
Take `C=C(C)CN(CC)CCC(=O)Nc1ccc(OC)cc1OC`: the growth inhibition was 4.6%.
On to `COc1ccc(OC)c(C2/C(=C(\O)c3ccc4c(c3)OCCO4)C(=O)C(=O)N2CCCN(C)C)c1` (centres undefined), for which the growth inhibition is 7.35%.
Next, `CCOC(=O)c1[nH]c2ccc(OC)cc2c1NC(=O)CCN1CCCC(C)C1` (centres undefined): 6.76%; `COCCNc1ncnc2c1cnn2-c1ccc(Cl)cc1`: 26.1%; `c1ccc(-c2nnc(OCCN3CCOCC3)c3ccccc23)cc1`: -0.08%.
Next, `COCCCNC(=O)C(C#N)c1nc2ccccc2nc1N1CCCC1` (centres undefined): 9.56%; `O=C1C2ON(c3ccccc3)C(c3ccncc3)C2C(=O)N1c1ccccc1` (centres undefined): -3.79%; `O=c1[nH]c(-c2ccccn2)nc2ccccc12`: 57.6% (active).
The value for `Clc1ccc(-n2ncc3c(NCc4cccs4)ncnc32)cc1` was 20.6%; that for `CC1CCc2cc(F)cc3c(O)c(C(=O)NCc4ccco4)c(=O)n1c23` (centres undefined) was 46.7%; that for `CC(=O)Nc1n[nH]c(S(=O)(=O)Cc2ccc(Cl)cc2Cl)n1` was -13.6%.
With `CCOc1cccc(-c2nnc3sc(-c4cc(OC)c(OC)c(OC)c4)nn23)c1`, the growth inhibition is 53.3% (active).
The value for `CCOC(=O)CC(=O)CSc1nc(N)c(C#N)c(-c2ccc(Cl)cc2)c1C#N` was 5.46%.
The value for `COc1ccc(C2=Nn3c(nnc3-c3ccccn3)SC2)cc1` was 50.1% (active); that for `Oc1c(C=Nc2cccnc2)sc2ccccc12` was 9.67%.
The value for `Nc1c(Br)cc2oc(-c3ccccc3)nc2c1Br` was 31.4%; that for `O=C(CSc1nc2ccccc2c(=O)n1CC1CCCCC1)N1CCOCC1` was 19.6%; that for `CCC(NC(=O)Nc1nccs1)(C(F)(F)F)C(F)(F)F` was 2.27%.
In the case of `CCOC(=O)c1c(CN2CCN(CCO)CC2)n(C)c2cc(Br)c(OC)cc12`, the growth inhibition was 84.4% (active).
Next, `O=c1[nH]c(=O)n([C@H]2C[C@H](O)[C@@H](CO)O2)cc1F`: 71% (active); `CS(=O)(=O)c1ccc2nc(NC(NC(=O)c3ccco3)(C(F)(F)F)C(F)(F)F)sc2c1`: 29.9%.
Next, `CCCc1cc(=O)oc2c(CN3CCN(C)CC3)c(O)c(Cl)cc12`: 1.1%; `COc1ccc(/C(O)=C2\C(=O)C(=O)N(c3cc(C)on3)C2c2ccccc2OC)cc1C` (centres undefined): 7.8%; `CCOC(=O)C1=C(N)N2C(=O)CSC2=C(C(=O)OC)C1`: -0.01%.
Next, `COc1cccc(Cn2c(NCc3ccccn3)nc3c2c(=O)n(C)c(=O)n3C)c1`: 23.9%; `COCCCn1c2nc3ccccc3nc2c2c(=O)n(CC3CCCO3)cnc21` (centres undefined): 3.37%; `Cc1ccc(S(=O)(=O)c2cc3c(=O)n4ccccc4nc3n(C)c2=N)cc1`: -2.02%.
For the compound `CC(C)OC(=O)[C@H]1[C@H](c2ccc(Cl)cc2)[C@@](C#N)(C(N)=O)[C@@H]2C=CC(C(N)=O)=CN21`, the growth inhibition is 6.9%.
The value for `COc1ccc(C(=O)c2ccc(N3CCOCC3)cc2)c(OC)c1` was 44.9%; that for `CC(C)(C)c1ccc(C(O)CCCN2CCC(C(O)(c3ccccc3)c3ccccc3)CC2)cc1` (centres undefined) was 95.9% (active).
Next, `COC(=O)CNc1nc(-c2cccnc2)nc2ccccc12`: 6.85%.
The value for `c1csc(-c2nn3c(C4CCCCC4)nnc3s2)c1` was 7.39%; that for `CC1(C)Cc2c(c(N3CCOCC3)nc3snc(N)c23)CO1` was 91% (active).
`O=C(c1ccc(=O)oc1)N1CCN(C(c2ccccc2)c2ccccc2)CC1`: the growth inhibition is 41.2%.
Next, `COc1cccc(C2C(C(=O)c3cc4ccccc4o3)=C(O)C(=O)N2CCN(C)C)c1OC` (centres undefined): 1.22%; `O=c1c2ccccc2[nH]c(=S)n1CCN1CCC(=C(c2ccc(F)cc2)c2ccc(F)cc2)CC1`: 69.1% (active).
